Results reported in the emibetuzumab library of Makowski et al. (2022).
The other results are listed elsewhere or left out. No count for the full screen is at hand.

B1: VH:VL chains; a variant is named by its letters at X, in order (parent)
chain 1: QVQLVQSGAEVKKPGASVKVSCKASGYTFTDYXMHWVRQAPGQGLEWMGXVNPNXXXTTYNQKFEGRVTMTTDTSTSTAYMELRSLRSDDTAVYYCARXNXLDXWGQGTTVTVSS
chain 2: DIQMTQSPSSLSASVGDRVTITCSVSSSVSSIYLHWYQQKPGKAPKLLIYSTSNLASGVPSRFSGSGSGTDFTLTISSLQPEDFATYYCQVYSGYPLTFGGGTKVEIK

Variants of: B1
Test: yeast display scFab, FACS + sequencing
Settings: with MET
Procedure, shortened: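 Antigen binding was called positive for sequences present in both antigen-positive samples and negative for those present only in the input. These calls came from deep sequencing, in two replicates, of round-3 sorted and input populations from a heavy-chain CDR mutant scFab yeast surface library. The library was first enriched twice magnetically on HGFR-Fc-coated Protein A beads and then by FACS, gating the top 50% antigen-positive cells after 3 h labelling at room temperature with 1 nM HGFR-Fc plus anti-Myc in PBSB with 1% milk.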

Variant | antigen binding call
FAAETDVF | no binding
AARADDWD | no binding
DTGEDDVY | no binding
SAGEGSLV | no binding
DRAETDVY | no binding
SAAGGASD chain 1 L45S | no binding
YTTKSDGV | no binding
VTGTGDGA | no binding
STGGDDGA | no binding
FREGGALD | binds
YARGGDLD | no binding
DARGGSLD | no binding
FRRGGALD | binds
FRRGGSLD | binds
FARAAALD | no binding
YRRGGALD | binds
VEKEGDGA | no binding
AKAGSYGV | no binding
FRAEGSLD | binds
FRGGGDWD | no binding
FRKGGSLD | binds
ARRGSSLD | binds
ATGRASLD | no binding

Variant | antigen binding call
FRGGGSLD | binds
YTEGDDWY | no binding
SEARSDGF | no binding
DAKENDVA | no binding
YTGGDDVD | no binding
FRKGTALD | binds
FREKGDLA | binds
FRTKSDLA | no binding
FRGKGAGA | binds
FKGKGSGA | no binding
FRGKGSGA | binds
FRGKGSLA | binds
VKEKGDLA | no binding
FKGKGFGA | no binding
DAKKNASF | no binding
VTREGAVA | no binding
YTEGDDGA | no binding
FRGKGAAA | binds
FRGKSAAA | binds
VTGRAAWV | no binding
YRRRGAVY | binds
YRRRGFWY | no binding
YRRRGDVY | binds

Variant | antigen binding call
YRAGDDVY | no binding
YTERGDVY | no binding
STTGSASF | no binding
FKGRGSLS | binds
FKGRDSGS | no binding
FKGRGSSS | binds
VGATSVSF | no binding
YARADDGS | no binding
VEAGDAGS | no binding
DAEKGAWA | no binding
YRTRDAWV | binds
FRTRDFLV | no binding
VRTEDAWV | no binding
ARGRDAWV | no binding
YRTRDALV | binds
YRTRDDVY | no binding
FRGRDDLV | no binding
YRGRDALV | binds
DRGRDDVV | no binding
YRGRDYGV | no binding
YRTRDDVV | binds
YARADDGD | no binding
YAAETDVF | no binding

Variant | antigen binding call
VKEKGDGS | no binding
VKGTGFLD | no binding
YRAKGSLA | binds
YRAKGALA | binds
ATGANAAV | no binding
AGGRSFVF | no binding
YEGRNVGV | no binding
VAGTGDLA | no binding
DEGGTDWD | no binding
YRAKGAGA | binds
YRAKGVGA | binds
YRAKGYGA | no binding
SARGGYWY | no binding
YRRKGAAY | binds
DARGGAVY | no binding
YRRGGAAY | binds
SRKEGAAY | no binding
YRKGGAAY | binds
YRKGGDLY | no binding
YRRRGAAY | binds
STGRADWA | no binding
SEARSALV | no binding
DEGGTSGV | no binding

Variant | antigen binding call
FKKGSYVF | no binding
FKKGDAVS | no binding
FKKGSAAV | binds
DKEGGAAV | no binding
FKKGSAVV | binds
VAGGDDVF | no binding
DEGKAAGS | no binding
YRRRGASA | binds
YRRRGVSA | binds
VTGRAALA | no binding
SERRDVLY | no binding
DRAGDDWA | no binding
VTETGSLV | no binding
FRGRDFVS | no binding
VTGGDSAS | no binding
DAKRDSAS | no binding
YRGGDDSS | no binding
YRGRDSAS | binds
YRTRDSAS | binds
YRGRDSVS | binds
YRGGDSAS | binds
DRGRDDGS | no binding
SAKRDSAS | no binding

Variant | antigen binding call
VEAGDDSA | no binding
SEARSDVY | no binding
YTEGDFAV | no binding
VGRGNVGV | no binding
YRGEGSAS | binds
DATGGDVD | no binding
SEKGGSSA | no binding
SKKRGAWA | binds
SKTKSSSA | no binding
SEGRGAAA | no binding
SKERGDAA | no binding
SKKRGAAA | binds
SKGASAWA | no binding
SKERGDWY | no binding
SKKRGASA | binds
SKKRGAWY | binds
SKKTGDLY | no binding
SKGEGDWA | no binding
